Source: the OligoGym collection

Target: TTLL4
Assay: pooled miR-30 sensor sort-seq; sequence = guide strand
Details: shRNA
Further: reference of the scale not given here.

Row | Sequence | sensor-assay potency score (higher = more potent)
1 | TCGCACATACATCTTGAGCAGG | -1.1
2 | AGTTTTGACAACAACATCCTTT | -0.763
3 | TTAGCTTCTGATGCTCTCGAAT | -0.842
4 | TAGTTTTGACAACAACATCCTT | -0.466
5 | TTTTTATTGACACTGTAGTTGG | -0.76
6 | TTTGACAACAACATCCTTTATC | -1.2
7 | TTTATTGACACTGTAGTTGGTC | 0.947
8 | TTGATCACAGGTAACGTCTGGG | 0.356
9 | TGTATCTTCAGTCTCAGCCTGA | 0.277
10 | TTCTTCTGTATCTTCAGTCTCA | 0.119
11 | TTGAGTATCACGTCATCCTTTG | -0.629
12 | TTGCTAGTCTCTGATTTGCTGA | -0.807

Target: TTYH3
Assay: as above
Details: shRNA

Row | Sequence | sensor-assay potency score (higher = more potent)
13 | TTCAGCACCTCCTGGACGCGGA | -0.58
14 | AAGCTCAGCCACGACATCCTGC | -0.514
15 | ATGATGACACACCAGGCCGTGC | -1.46
16 | TTGCACGTAGTCCAGATGCAGG | -1.46
17 | TATTTGGCTCTCATGCTGGAGG | -0.854
18 | TAGAATCCCACTGCGATGCCGG | -0.487
19 | TAGCCCAGCCACCTGTACCAGT | -1.16
20 | TAGTCGGTGTCCTCGGGCCGGA | -1.53
21 | TTGCCGTAGAATCCCACTGCGA | -1.44
22 | TAGCAGAAGCCGGTCAGCGCTT | -0.823
23 | TTGGCTCTCATGCTGGAGGTGT | -0.0842
24 | TTTTGCTGCCAGGTGTGCGGGA | -0.687
